The panel holds about 79,000 compounds, 15% with a hit somewhere; the sample as a whole holds those more often. A number with no mark means an inactive call. The source made the active and inactive calls. Cut-off read from the data, not from the text of the source: active = growth inhibition above about 70%; inactive = the rest.

This experiment can be described thus: NCI Yeast Anticancer Drug Screen. Data for the sgs1 mgt1 strain (AID 161).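 Note: 0% = growth of cultures given vehicle only.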 To be noted: S. cerevisiae sgs1 mgt1 strain, at 50.0 µM, stronger effect = higher value. The essentials: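 Mutant yeast exposed to compound; growth scored against vehicle-only wells.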
Consider `COc1cc(C(C#N)NNc2nc(C)cc(=O)[nH]2)cc(OC)c1OC` (stereo not given), for which the growth inhibition is -31.1%.

`CCOC(=O)NC(=O)c1cn(CCN2CCN(C(=O)CCCCCCCCCCC(=O)N3CCN(CCn4cc(C(=O)NC(=O)OCC)c(=O)[nH]c4=O)CC3)CC2)c(=O)[nH]c1=O`: the growth inhibition was 11.2%.

In the case of `O=C(O)c1ccc(Cl)c(C(=O)O)c1`, the growth inhibition is 26.7%.

For `COc1ccc2nc(N/N=C/C(C)=N/Nc3cc(C)c4cc(OC)ccc4n3)cc(C)c2c1`, the growth inhibition was -2%.

Turning to `CC1(C)OC2C(O1)[C@H]1OC(C(Cl)(Cl)Cl)=N[C@H]1C(I)[C@H]2N1C(=O)c2ccccc2C1=O` (stereo not given in full), the growth inhibition was -5.15%.

Regarding `COc1cc(C(=O)C(C=O)c2ccccc2)c([N+](=O)[O-])cc1OC` (stereo not given), the growth inhibition is 21.5%.

Regarding `COC1OC2COC(c3ccccc3)OC2C(N=[N+]=[N-])C1O` (stereo not given), the growth inhibition was -4.9%.

On to `CC(C)CC(O)(CC(C)C)C(CCC(=O)Nc1ccccc1)C(=O)Nc1ccccc1` (stereo not given), for which the growth inhibition was 1.9%.

Consider `CC1=Nc2ccccc2C1(C)C`, for which the growth inhibition is 15%.

On to `Nc1ncnc2c1[nH]c(=S)n2C1OC(CO)C(O)C1O` (stereo not given), for which the growth inhibition is 3.1%.

Turning to `CC(C)(C)OC(=O)Cc1ccc2c(ccn2Cc2ccccc2)c1`, the growth inhibition is -10.9%.

In the case of `CC(=O)Nc1c(Cl)cc2c(c1Cl)Cc1cc(N(C)C)ccc1-2`, the growth inhibition is 0.5%.

In the case of `Cc1ccc(C2(c3ccc(C)cc3)OCC(C)(CBr)CO2)cc1`, the growth inhibition is -20.4%.

As for `COC(=O)N/N=C(\C)CC(=O)Nc1ccc(Cl)cc1`, the growth inhibition was -28.2%.

In the case of `CC1C(C)(C)P(=O)(OCCOP2(=O)C(C)(C)C(C)C2(C)C)C1(C)C` (stereo not given), the growth inhibition was 22.2%.

With `CC(=O)NC(Cc1cccc2ccccc12)C(=O)O` (stereo not given), the growth inhibition is -0.05%.

Regarding `c1ccc(N=C2CCCCCC2)cc1`, the growth inhibition is -5.8%.

Consider `COc1cc2cc3c4cc(OC)c(OC)cc4cc[n+]3cc2cc1OC`, for which the growth inhibition was -2.8%.

Take `CCN(CC)c1ccc2cc(C(=O)Nc3nc(C45CC6CC(CC(C6)C4)C5)cs3)c(=O)oc2c1`: the growth inhibition was -16.9%.

Turning to `O=C(NCCCN1CCCCCC1)C(c1ccccc1)C1CCCCC1` (stereo not given), the growth inhibition is 49.4%.

As to `CC1(C)N=C(N)N=C(N)N1c1ccc(C(F)(F)F)cc1`, the growth inhibition was 7.85%.

With `CC(Cc1ccccc1)NC(=O)CCCN1C(=O)c2ccccc2C1=O` (stereo not given), the growth inhibition is -10.7%.

`CCSc1nc(C)nc2c1cnn2-c1ccccc1`: the growth inhibition is -2.65%.

Take `CC1(C)OC[C@@H](O)[C@H](Br)CO1`: the growth inhibition is -20.9%.

With `COc1ccc2cc3n(cc-2c1=O)CCc1cc2c(cc1-3)OCO2`, the growth inhibition is 5.65%.

As to `N#CCCCN1CCOCC1`, the growth inhibition was -7.9%.

As to `CC(=O)C1(C)CCC2C3CCC4=CC(=O)CCC4=C3CCC21C` (stereo not given), the growth inhibition was 50.9%.

In the case of `CC(C)(C)/[N+]([O-])=C/C1(C2(/C=[N+](\[O-])C(C)(C)C)Cc3ccccc3C2=O)Cc2ccccc2C1=O` (stereo not given), the growth inhibition was 3.05%.

For the compound `COC(=O)/C=C/C(=N/N(C)c1ccccc1)c1ccccc1`, the growth inhibition was 2.75%.

On to `NCCC(=O)NCCSSCCNC(=O)CCN`, for which the growth inhibition was 6.25%.

In the case of `O=C(NCCCNCCCCNCCCNC(=O)C(F)(F)F)C(F)(F)F`, the growth inhibition is 6.6%.

As for `O=C(CCC(=O)Nc1cc(Cl)ccc1Cl)CC(=O)c1ccc(Cl)cc1`, the growth inhibition was 10.4%.

As for `S=C1NC(/C=C/c2ccccc2)Nc2ccccc21` (stereo not given), the growth inhibition is 73% (active).

As for `O=C(Nc1cc(Br)c2cccc3c2c1CC3)c1ccccc1`, the growth inhibition was 1.45%.

On to `CN(C)CC(c1ccccc1)C(O)(c1ccccc1)c1ccccc1` (stereo not given), for which the growth inhibition is -1%.

Take `Clc1ccccc1CSc1cc(SCc2ccccc2Cl)nc(SCc2ccccc2Cl)n1`: the growth inhibition is -2.25%.

For `CC(C)=CCC(C)C`, the growth inhibition was 6.85%.

On to `CCC(=O)NC1CCCCC1`, for which the growth inhibition was 19.2%.

For the compound `O=C(c1ccccc1)C(c1ccccc1)N(CCO)CCO` (stereo not given), the growth inhibition is -2.85%.

As to `O=c1[nH]c2ccccc2c(N=Cc2ccccc2)c1-c1ccccc1`, the growth inhibition is -4.6%.

For the origin of these results see PubChem BioAssay (NCI).
